# Assay outcomes as filed in PubChem.
# An excerpt weighted towards active compounds, which were near 1.9% of everything screened.
# ATG4B inhibitor: ATG4B (human) cysteine protease inhibition | Q9Y4P1 | ATG4B cleavage of LC3-PLA2, NBD-HPC fluorescence, 1 h | inhibition, % at 8.33 µM | 340,000 compounds, 0.51% hits | AID 504462; in the data active = inhibition above about 40%
# N-glyco inh: N-linked glycosylation inhibition; D54 ERlucT glycosylation luciferase reporter, 24 h; percent of 100 nM tunicamycin response; reporter increase, % at 12.5 µM; 360,000 compounds, 0.23% hits; AID 588692;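 active = mean luciferase reporter signal, scaled so untreated is 0 and the glycosylation-blocking control 100, at or above a set limit in every replicate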;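 note: luciferase carries N-glycosylation sites so blocking glycosylation raises the light; 0% = median of neutral control wells and 100% = median of 100 nM tunicamycin wells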
# Vif inh: HIV Vif inhibition | HEK293T cells, Vif self-association by quenched fluorescence, imaging, 24 h | inhibition, % at 7.49 µM | 340,000 compounds, 0.35% hits; in the data active = inhibition above about 50%, passing the limit was not always enough
# DSG3 Ab inh: blocks pemphigus antibody binding to human desmoglein-3; 310,000 compounds, 0.48% hits; P32926; binding (percent of control), % at 10 µM; DSG3-coupled beads, scFv-anti-DSG3-GFP binding, flow cytometry; active compounds read low;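 active = binding more than 3 SD below its plate's average and above zero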;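 note: hits lower antibody fragment binding to DSG3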
# Target sequence (P32926 whole entry, looked up, the tested form may be a part): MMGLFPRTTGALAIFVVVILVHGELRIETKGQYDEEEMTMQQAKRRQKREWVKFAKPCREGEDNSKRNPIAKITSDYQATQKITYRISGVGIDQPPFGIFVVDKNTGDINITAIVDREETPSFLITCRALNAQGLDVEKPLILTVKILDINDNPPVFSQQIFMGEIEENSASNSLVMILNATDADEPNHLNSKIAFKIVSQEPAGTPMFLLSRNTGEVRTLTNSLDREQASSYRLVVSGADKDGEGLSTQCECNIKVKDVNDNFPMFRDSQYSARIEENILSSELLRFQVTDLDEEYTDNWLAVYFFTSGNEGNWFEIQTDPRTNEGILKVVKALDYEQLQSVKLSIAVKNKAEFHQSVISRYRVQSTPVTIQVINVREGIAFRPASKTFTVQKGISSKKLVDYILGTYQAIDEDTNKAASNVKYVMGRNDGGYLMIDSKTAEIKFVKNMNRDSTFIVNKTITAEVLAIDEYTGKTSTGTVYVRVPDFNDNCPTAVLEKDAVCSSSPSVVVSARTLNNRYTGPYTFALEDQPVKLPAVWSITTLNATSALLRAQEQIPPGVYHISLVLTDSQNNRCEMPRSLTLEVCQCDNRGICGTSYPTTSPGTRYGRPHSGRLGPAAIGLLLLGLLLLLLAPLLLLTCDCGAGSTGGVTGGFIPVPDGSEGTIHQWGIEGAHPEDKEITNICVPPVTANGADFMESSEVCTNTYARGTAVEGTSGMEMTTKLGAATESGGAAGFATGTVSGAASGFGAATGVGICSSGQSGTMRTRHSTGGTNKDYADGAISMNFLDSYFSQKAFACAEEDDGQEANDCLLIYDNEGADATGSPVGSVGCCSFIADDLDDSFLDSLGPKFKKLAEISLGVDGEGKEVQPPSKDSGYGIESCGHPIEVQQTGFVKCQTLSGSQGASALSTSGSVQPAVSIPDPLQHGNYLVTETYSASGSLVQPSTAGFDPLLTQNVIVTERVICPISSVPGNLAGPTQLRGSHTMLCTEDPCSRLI
# NSD2 HMT inh: inhibitors of human histone methyltransferase NSD2; O96028; NSD2 peptide methylation, AlphaScreen, 120 min; inhibition, % at 12.5 µM; 310,000 compounds, 0.54% hits; AID 743445
# CaV13 FRET inh: Disruptors of the CACNA1D IQ motif to Ca2+-dependent inactivation inhibitor domain association, primary screening, Förster resonance energy transfer in intact living …. HEK cells, CFP/YFP FRET ICDI-IQ, plate reader, 10 min; percent FRET-ratio fall versus neutral wells. 340,000 compounds, 0.098% hits. inhibition, % at 12.3 µM;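 active = mean replicate inhibition of at least 30% and at least 1% of replicates passing that level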;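 note: 0% = median of the neutral control wells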
# ATG4B conf: confirmation of human ATG4B inhibitors; ATG4B protease fluorescent substrate cleavage assay; inhibition, % at 8.33 µM; 320 compounds, 92% hits; AID 504757; shares compounds with ATG4B inhibitor; in the data active = inhibition above about 39%
# PLA2 ctr: counter-screen for ATG4B inhibitors: human phospholipase A2 | 1,600 compounds, 66% hits | purified PLA2, NBD-C6-HPC fluorescence, 45 min | shares compounds with ATG4B inhibitor | AID 588402 | inhibition, % at 8.33 µM
# AlphaScreen art: interferes with AlphaScreen signal, flagging NSD2 false positives; shares compounds with NSD2 HMT inh; AlphaScreen artifact counterscreen, preloaded methylated H4 peptide; AC35, µM (titrated, usually from 10 µM), for inactives: at the highest dose activity change, negative = signal loss; 1,500 compounds, 9.4% hits; AID 1053174; call rule not given here
# The depositor's hits bear a star; · = no result shown. Cut-off read from the data, not from the text of the source, unless noted: active = inhibition above about 50%; inactive = the rest.
SMILES,ATG4B inhibitor,N-glyco inh,Vif inh,DSG3 Ab inh,NSD2 HMT inh,CaV13 FRET inh,AlphaScreen art,others
Cc1ccc(N2C(=O)NC(=O)/C(=C\C=C\c3ccco3)C2=O)cc1,-8,42*,·,103,76*,-3,-6%,
CCN1/C(=C/C=C/C2=[N+](CC)c3ccccc3C2(C)C)C(C)(C)c2ccccc21,·,-8,-27,114,55*,-1,-11%,
CNCC(O)c1cccc(OC(=O)c2ccccc2C)c1 (configuration not stated),-1,-4,0,112,28,1,·,
C/C(=N\N1CCCCC1c1cccnc1)c1c(O)n(C2CCCCC2)c(=S)[nH]c1=O (configuration not stated),43*,3,3,·,0,-2,·,PLA2 ctr=37
CN1CCN(C(=O)Cc2ccccc2)CC1,-9,2,2,111,1,-19,·,
CCc1ccc(-c2nn(Cc3ccccc3)cc2C=O)cc1,68*,-2,14,102,0,-3,·,PLA2 ctr=83*
Cc1cc(/C=C2\C(=O)NC(=O)N(c3ccc(Cl)cc3)C2=O)c(C)n1-c1sc2c(c1C#N)CCCC2,43*,-6,-4,97,28,-63,·,ATG4B conf=63*;PLA2 ctr=19
Cc1ccc(N2C(=O)NC(=O)/C(=C/c3ccc(OC(=O)c4cccs4)cc3)C2=O)cc1,12,0,0,112,127*,-5,-4%,
NNC(=O)c1ccc(Cl)cc1,0,2,-6,115,-2,-2,·,
CN1/C(=C\C=C2C(=O)NC(=O)NC2=O)C(C)(C)c2ccccc21,-4,2,-1,114,38,-6,·,
O=C1C(=O)c2ccccc2-c2ccccc21,85*,-23,3,100,·,-5,·,ATG4B conf=27;PLA2 ctr=-5
NC(N)=N/N=C/c1ccc(N(c2ccccc2)c2ccccc2)cc1,53*,-19,3,101,-56,-2,·,PLA2 ctr=66*
O=C1NC(=O)C(=Cc2ccc(-c3ccc(S(=O)(=O)N4CCOCC4)cc3)o2)C(=O)N1,6,7,-3,99,·,-7,·,
c1ccc(CCn2nnnc2CN2CCC(n3nnc4ccccc43)CC2)cc1,-17,-3,-12,108,7,·,·,
CN1C(=O)/C(=C/c2ccc(Cl)s2)C(=O)NC1=S,4,8,3,341,5,-3,·,
Oc1c(Br)c(Br)c(Br)c(Br)c1Br,60*,-1,-11,108,·,·,·,PLA2 ctr=62*
COc1cc(C2c3cc4c(c(O)c3CC3COC(=O)C32)OCO4)cc(OC)c1OC (configuration not stated),0,6,7,91,-1,-6,·,
CC(=O)N(C)C1=Nc2ccc(Cl)cc2C(c2ccccc2)=[N+]([O-])C1,0,1,3,89,54*,-3,-2%,
COC1C(O)C(C)OC(OC2C(Oc3cccc4c(O)c5c(=O)oc6ccc(C)c7c(=O)oc(c34)c5c67)OC(C)C(O)C2O)C1O (configuration not stated),0,43*,51*,251,66*,-7,-12%,
CNC(C)Cc1ccccc1 (configuration not stated),-3,0,-2,102,·,·,·,
Cc1nc2cc(C(F)(F)F)ccc2n1C1CCN(Cc2nnnn2Cc2ccc3c(c2)OCO3)CC1,-27,3,-1,·,6,-5,·,
COC(=O)[C@@H](N)CCCN=C(N)N[N+](=O)[O-],-5,3,-4,·,·,-5,·,
Cc1cccc(-n2c(O)c(C=NCCN3CCNCC3)c(=O)[nH]c2=S)c1,2,4,0,89,0,-4,·,
CCN(CC)CCOC(=O)c1ccc(N=Cc2c(O)[nH]c(=O)[nH]c2=O)cc1,-13,-4,·,102,16,-6,·,
COC(=O)OCC12CCC(O1)C1(C)C(=O)OCC21 (configuration not stated),-1,4,-1,88,-1,-6,·,
SMILES,ATG4B inhibitor,N-glyco inh,Vif inh,DSG3 Ab inh,NSD2 HMT inh,CaV13 FRET inh,AlphaScreen art,others
COC(=O)C1=C(c2ccc(OC(F)(F)F)cc2)C[C@@H]2CC[C@H]1N2C(=O)NCCOc1ccccc1Cl,4,-4,-5,103,·,-8,·,
COCCN1C(=O)/C(=C/c2c(OC)cc(OC)cc2OC)C(=O)N(c2ccccc2)C1=O,2,3,-7,91,52*,0,-1%,
Nc1ccc(C2(c3ccc(N)cc3)CN3CCC2CC3)cc1,-1,0,8,110,176*,-5,-17%,
Cc1ccc(-c2cc(-c3ccccc3)cc(-c3ccccc3)[n+]2-c2ccc(C(=O)O)cc2)cc1,-2,1,4,·,·,-4,·,
COC(=O)C1=C(c2ccc(F)cc2OCc2ccccc2)C[C@@H]2CC[C@H]1N2C(=O)NCc1ccccc1Br,64*,-7,-2,97,·,-4,·,PLA2 ctr=79*
CN(C)c1ccccc1,·,1,-2,97,-3,-7,·,
COc1cc(O)c(C(=O)O)c(-c2cc(O)c(O)cc2C)c1,-8,-1,8,102,·,·,·,
CCCn1cc(C(=O)O)cn1,12,2,-12,105,-3,-5,·,
Nc1c(C(=O)NC2CCCC2)c2nc3ccccc3nc2n1CC1CCCO1 (configuration not stated),2,0,-21,106,82*,-3,27%,
CN=C(SCc1ccccc1)c1c(O)n(C)c(=O)n(C)c1=O,-6,1,13,107,5,-5,·,
Nc1c(C(=O)NCC2CCCO2)c2nc3ccccc3nc2n1Cc1ccco1 (configuration not stated),-10,5,-5,106,-9,-4,·,
COc1cc(C)c(CN2CCN(c3ccccc3)CC2)cc1C,-7,-4,-9,99,5,-5,·,
CCOc1cc(/C=C2\C(=O)NC(=O)N(CCc3ccc(F)cc3)C2=O)ccc1O,-5,4,-7,97,53*,-4,-8%,
Cc1cccc(N=Nc2ccc(N(C)C)cc2)c1,11,-11,3,99,51*,-7,8.4µM*,
CCCCCCCCc1ccc(O)cc1,0,-2,-10,110,·,·,·,
CCCC(=O)NC1=C(N2CC2)C(=O)C(NC(=O)CCC)=C(N2CC2)C1=O,1,1,6,93,92*,-7,-1%,
